Laboratory results from the supplement of paper PMC8253809.
Where “and” joins values, the source holds several entries; their conditions need not be identical. Equal entries are not always repeated.

Experiments:
Assay in all cases: growth inhibition (% activity, log2 RLU normalised to DMSO / staurosporine); higher = more growth inhibition
Conditions in all cases: 33 µM
DIPGX29 = system: DIPGX29 (H3.3 K27M diffuse intrinsic pontine glioma line)
How it was run: (§1)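 On Geltrex-coated 384-well plates, pHGG cell lines and H9-derived neural stem cells were grown with approved drugs pinned in at a single final concentration of about 33 μM, in triplicate, for 7 days at 37 °C, 5% CO2. Per-plate normalisation of log2-transformed CellTiter-Glo luminescence to % activity between solvent and positive control wells followed. Each growth-inhibition value is the median over the replicates.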

DIPGX37 = system: DIPGX37 (H3.3 K27M diffuse intrinsic pontine glioma line)
How it was run: as §1

DIPGX7 = system: DIPGX7 (H3.3 K27M diffuse intrinsic pontine glioma line)
How it was run: as §1

DIPGX9 = system: DIPGX9 (diffuse intrinsic pontine glioma line)
How it was run: as §1

HGGX39 = system: HGGX39 (paediatric high-grade glioma line)
How it was run: as §1

HGGX6 = system: HGGX6 (H3.3 G34R paediatric high-grade glioma line)
How it was run: as §1

HNSC = system: HNSC
How it was run: as §1

SUDIPGIV = system: SUDIPGIV (diffuse intrinsic pontine glioma line)
How it was run: as §1

SUDIPGVI = system: SUDIPGVI (diffuse intrinsic pontine glioma line)
How it was run: as §1

SUDIPGXIII = system: SUDIPGXIII (diffuse intrinsic pontine glioma line)
How it was run: as §1

Compound	growth inhibition (DIPGX29)	growth inhibition (DIPGX37)	growth inhibition (DIPGX7)	growth inhibition (DIPGX9)	growth inhibition (HGGX39)	growth inhibition (HGGX6)	growth inhibition (HNSC)	growth inhibition (SUDIPGIV)	growth inhibition (SUDIPGVI)	growth inhibition (SUDIPGXIII)
Clc1cccc(Cl)c1NC1=NCCN1	1.49%	-3.42%	1.12%	0.614%	1.32%	0.951%	2.98%	0.943%	-1.83%	-1.09%
CC(=O)OCC(=O)[C@@]1(O)CC[C@H]2[C@@H]3CCC4=CC(=O)C=C[C@]4(C)[C@H]3[C@@H](O)C[C@@]21C	2.24%	0.724%	2.19%	3.92%	5.57%	2.03%	1.11%	2.53%	-1.15%	2.13%
N[C@@H]1CN(c2c(F)cc3c(=O)c(C(=O)O)cn([C@@H]4C[C@@H]4F)c3c2Cl)CC12CC2	1.84%	4.34%	1.79%	0.793%	3.53%	0.649%	0.64%	0.64%	3.9%	-3.35%
CC(C)C[C@H](NC(=O)[C@H](CCc1ccccc1)NC(=O)CN1CCOCC1)C(=O)N[C@@H](Cc1ccccc1)C(=O)N[C@@H](CC(C)C)C(=O)[C@@]1(C)CO1	49.4%	59.1%	55.8%	55%	51.3%	57.8%	56.9%	55%	52%	29.5%
CO[C@H]1O[C@@H]2O[C@@]3(C)CC[C@H]4[C@H](C)CC[C@@H]([C@H]1C)[C@@]24OO3	0.229%	0.466%	1.37%	2.08%	3.99%	5.37%	3.37%	13.7%	1.25%	14.3%
CN(CCOc1ccc(NS(C)(=O)=O)cc1)CCc1ccc(NS(C)(=O)=O)cc1	-2.77%	-1.46%	0.833%	-2.46%	-2.37%	-1.41%	-6.33%	-2.75%	-13.8%	0.844%
CCCCCCCCCC(=O)NC1C(Oc2c3cc4cc2Oc2ccc(cc2Cl)C(OC2OC(CO)C(O)C(O)C2NC(C)=O)C2NC(=O)C(NC(=O)C4NC(=O)C4NC(=O)C(Cc5ccc(c(Cl)c5)O3)NC(=O)C(N)c3ccc(O)c(c3)Oc3cc(O)cc4c3)c3ccc(O)c(c3)-c3c(OC4OC(CO)C(O)C(O)C4O)cc(O)cc3C(C(=O)O)NC2=O)OC(CO)C(O)C1O (stereo not given)	-0.31%	0.115%	0.155%	0.4%	-1.12%	-0.793%	0.958%	-1.1%	0.462%	2.06%
COC(=O)Nc1nc2cc(C(=O)c3ccc(F)cc3)ccc2[nH]1	5.17%	7.48%	3.54%	6.48%	-0.271%	3.94%	63.6%	-1.42%	0.822%	5.19%
Cc1ccc(N(CC2=NCCN2)c2cccc(O)c2)cc1	-5.09%	-4.29%	-2.56%	-2.27%	-2.42%	-3.2%	1.6%	-4.67%	-4.28%	-1.14%
CCCCc1nc(Cl)c(CO)n1Cc1ccc(-c2ccccc2-c2nnn[nH]2)cc1	1.53%	-1.24%	-0.599%	0.985%	0.264%	1.5%	2.21%	0.0281%	1.16%	0.404%
CN(C)CCOC(C)(c1ccccc1)c1ccccn1 (stereo not given)	-1.53%	-0.506%	0.0494%	-1.25%	0.245%	-0.355%	-1.65%	-0.218%	-0.777%	0.1%
CC1=NN(c2ccccc2)C(=O)C1	-3.36%	-1.06%	-0.361%	-0.407%	-0.249%	-3.17%	-4.84%	1.69%	-1.55%	-0.303%
CC1(C)S[C@@H]2[C@H](NC(=O)[C@H](N)c3ccc(O)cc3)C(=O)N2[C@H]1C(=O)O	-2.54% and 1.43%	-2.93% and 3.86%	-1.48% and 1.69%	0.486% and 1.84%	0.0264% and 2.87%	0.163% and 3.37%	-3.3% and 1.46%	-1.85% and 0.698%	-2.12% and 2.79%	7.41% and 0.66%
COC(=O)C1=CO[C@@H](O)[C@@H]2C(CO)=CC[C@H]12	-0.243%	2.53%	-0.199%	2.66%	-0.158%	2.23%	-1.1%	-0.3%	-0.83%	1.32%
CC(=O)OCC(=O)NCCCOc1cccc(CN2CCCCC2)c1	-1.28%	1.04%	-1.47%	-0.989%	-1.44%	0.942%	-4.85%	-2.05%	-0.427%	-1.04%
N=C(N=C(N)N)N1CCOCC1	0.894%	3.09%	0.853%	1.87%	2.32%	0.804%	0.723%	-0.801%	2.92%	-0.103%
N#C[C@@H]1C[C@@H]2C[C@@H]2N1C(=O)[C@@H](N)C12CC3CC(CC(O)(C3)C1)C2	2.2%	1.41%	1.21%	0.435%	5.53%	2.65%	8.15%	7.37%	2.7%	7.88%

Compound	growth inhibition (DIPGX29)	growth inhibition (DIPGX37)	growth inhibition (DIPGX7)	growth inhibition (DIPGX9)	growth inhibition (HGGX39)	growth inhibition (HGGX6)	growth inhibition (HNSC)	growth inhibition (SUDIPGIV)	growth inhibition (SUDIPGVI)	growth inhibition (SUDIPGXIII)
COc1ccc2cc([C@H](C)C(=O)O)ccc2c1	-0.22%	-1.1%	-0.43%	0.193%	-0.312%	0.298%	0.9%	-2.72%	0.358%	0.579%
CN1C(C(=O)Nc2ccccn2)=C(O)c2sc(Cl)cc2S1(=O)=O	-1.88%	-0.653%	-2.4%	0.761%	-1.26%	-0.605%	-1.13%	-7.21%	-0.634%	2.15%
CCN1CCCC1CNC(=O)c1cc(S(N)(=O)=O)ccc1OC (stereo not given)	1.2%	3.95%	2.35%	1.38%	2.29%	0.912%	1.32%	0.319%	3.68%	0.786%
C[C@@H](O[C@H]1OCCN(Cc2nn(P(=O)(O)O)c(=O)[nH]2)[C@H]1c1ccc(F)cc1)c1cc(C(F)(F)F)cc(C(F)(F)F)c1	6.53%	2.67%	3.46%	4.01%	11.6%	5.75%	4.2%	16.2%	3.61%	11.4%
CCCNC(C)C(=O)Nc1c(C)csc1C(=O)OC (stereo not given)	0.453%	0.894%	1.5%	-0.444%	3.43%	1.44%	5.64%	0.331%	2.98%	-0.525%
CSc1nc2cc(Cl)c(Oc3cccc(Cl)c3Cl)cc2[nH]1	1.22%	-0.121%	-0.253%	0.647%	4.81%	3.1%	-0.0294%	2.29%	1.54%	2.86%
CC1(C)S[C@@H]2[C@H](NC(=O)[C@H](N)c3ccccc3)C(=O)N2[C@H]1C(=O)O	0.915% and -0.852%	0.428% and -3.6%	-0.263% and 0.439%	2.01% and -1.14%	0.0853% and 0.776%	0.491% and -0.506%	-1.66% and -0.947%	0.0994% and -1.08%	1.4% and -3.54%	0.006% and 0.466%
O=C(O)c1cc(-c2ccccc2)nc2ccccc12	0.382%	2.97%	0.465%	2.04%	1.46%	1.01%	-0.619%	-1.08%	2.54%	0.975%
CC[C@H]1OC(=O)[C@H](C)[C@@H](O[C@H]2C[C@@](C)(OC)[C@@H](O)[C@H](C)O2)[C@H](C)[C@@H](O[C@@H]2O[C@H](C)C[C@H](N(C)C)[C@H]2O)[C@](C)(O)C[C@@H](C)C(=O)[C@H](C)[C@@H](O)[C@]1(C)O	0.288%	-2.96%	0.845%	0.939%	1.08%	-0.333%	2.65%	1.14%	2.66%	-1.2%
COCCOC(=O)C1=C(C)NC(C)=C(C(=O)OC(C)C)C1c1cccc([N+](=O)[O-])c1 (stereo not given)	-0.32%	0.964%	-0.466%	0.313%	1.43%	-1.47%	2.29%	0.263%	1.28%	2.89%
CC[C@H]1OC(=O)[C@H](C)[C@@H](O[C@H]2C[C@@](C)(OC)[C@@H](O)[C@H](C)O2)[C@H](C)[C@@H](O[C@@H]2O[C@H](C)C[C@H](N(C)C)[C@H]2O)[C@](C)(OC)C[C@@H](C)C(=O)[C@H](C)[C@@H](O)[C@]1(C)O	-1.86%	0.02%	-2.66%	-0.349%	1.64%	0.562%	-3.32%	-2.12%	-0.602%	-13%
CCN(CC)CCOC(=O)C(c1ccccc1)c1ccccc1	3.33%	2.41%	3.35%	1.46%	2.96%	2.47%	6.35%	0.181%	3%	-1.28%
C[C@]12CCC3=C4CCC(=O)C=C4CC[C@H]3[C@@H]1CC[C@@]2(O)CC#N	1.43%	-1.59%	-0.302%	0.24%	0.279%	-1.72%	0.249%	-0.958%	1.03%	0.668%
O=C1CN2Cc3c(ccc(Cl)c3Cl)N=C2N1	-0.095%	-0.968%	-0.492%	0.847%	3.51%	9.62%	-2.73%	-0.36%	0.709%	-4.79%
C[C@@H]1C/C=C/C=C/C=C/C=C/[C@H](O[C@@H]2O[C@H](C)[C@@H](O)[C@H](N)[C@@H]2O)C[C@@H]2O[C@](O)(C[C@@H](O)C[C@H]3O[C@@H]3/C=C/C(=O)O1)C[C@H](O)[C@H]2C(=O)O	1.2%	2.42%	1.64%	1.2%	1.86%	0.734%	-0.468%	0.119%	3.23%	0.668%
CO[C@H]1C[C@@H]2CC[C@@H](C)[C@@](O)(O2)C(=O)C(=O)N2CCCC[C@H]2C(=O)O[C@H]([C@H](C)C[C@@H]2CC[C@@H](OC(=O)C(C)(CO)CO)[C@H](OC)C2)CC(=O)[C@H](C)/C=C(\C)[C@@H](O)[C@@H](OC)C(=O)[C@H](C)C[C@H](C)/C=C/C=C/C=C/1C	1.36%	0.103%	4.97%	14%	6.98%	5.24%	3.52%	1.47%	3.49%	-0.989%
O=C(O)C1(C(=O)O)CCC1.[NH2-].[NH2-].[Pt+2]	-2.53%	0.00905%	-1.49%	-0.992%	-2.69%	-4.21%	4.08%	-3.4%	-3.41%	-0.0982%
